Measured values: PubChem BioAssay
Active and inactive are the calls of the source.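 Rule for the calls: active = inhibition above the hit cutoff set in the earlier primary screen (cut at about 27% in these data); inactive = the rest.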

Each compound was assayed against Protein phosphatase methylesterase 1 (Homo sapiens) (UniProt Q9Y570) (assay: PME-1 inhibitor activity retest, confirmation, biochemical, fluorescence polarization, FP-Rh probe, triplicate (AID 2171;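 note: 0% = enzyme with DMSO and 100% = wells lacking PME-1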)). Details: recombinant PME-1, FP-Rh probe fluorescence polarization; at 5.9 µM; stronger effect = higher value.
Sequence of Protein phosphatase methylesterase 1 (Homo sapiens) (Q9Y570 whole entry, looked up): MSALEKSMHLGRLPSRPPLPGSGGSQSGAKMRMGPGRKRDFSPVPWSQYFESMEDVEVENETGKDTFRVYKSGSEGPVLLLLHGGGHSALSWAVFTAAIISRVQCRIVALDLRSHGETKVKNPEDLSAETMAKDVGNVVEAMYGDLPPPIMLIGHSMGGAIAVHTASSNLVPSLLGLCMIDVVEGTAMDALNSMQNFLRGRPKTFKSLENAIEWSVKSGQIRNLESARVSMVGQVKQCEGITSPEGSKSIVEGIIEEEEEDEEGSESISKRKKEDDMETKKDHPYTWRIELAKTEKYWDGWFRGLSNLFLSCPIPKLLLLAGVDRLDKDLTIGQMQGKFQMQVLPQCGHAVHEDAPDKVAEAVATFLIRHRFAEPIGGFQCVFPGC
With `Cc1ccc2nc(-c3sc4nc(C)cc(C)c4c3N)[nH]c2c1` the inhibition was 18.2% (inactive).
In the case of `O=C(O)c1ccc(N/N=C/c2ccc(OC(=O)c3cccc(Cl)c3)cc2)cc1`, the inhibition was 37% (active).
In the case of `Nc1ccc(O)c2c1C(=O)c1ccccc1C2=O`, the inhibition was 46.5% (active).
In the case of `CCOc1cc(N(CC)CC)ccc1/C=C(/C#N)c1nc2ccccc2[nH]1`, the inhibition was 8.91% (inactive).
With `Cn1c(=O)c(Nc2ccc(Cl)cc2)c2c3c(cccc31)C(=O)c1ccccc1-2` the inhibition was 62.5% (active).
With `Cc1cc(NS(=O)(=O)c2ccc(Nc3nc(-c4sc(NC(=O)c5ccccc5)nc4C)cs3)cc2)no1` the inhibition was 70.6% (active).
With `COc1ccc(Br)cc1CNc1ccc(O)cc1` the inhibition was 9.35% (inactive).
`Cc1ccc(S(=O)(=O)CCSc2cccc(C(=O)Nc3ccccc3C(=O)O)c2)cc1` was tested, and the inhibition was 35.8% (active).
`Cc1[nH]c2ccccc2c1/C=C/c1nc2ccccc2c(=O)n1CCO` was tested, and the inhibition was 68.3% (active).
In the case of `C#CCN1c2ccccc2Sc2cccnc21`, the inhibition was 1.92% (inactive).
`COc1ccc2cc3c(N)c(C(=O)NCc4ccco4)sc3nc2c1` was tested, and the inhibition was 39.8% (active).
For `O=C(COC(=O)/C=C/c1cccs1)Nc1nc(-c2cccc(Br)c2)cs1`, the inhibition was 14.9% (inactive).
In the case of `CC(=O)Oc1ccc2c(c1)Oc1cc(OC(C)=O)ccc1C21OC(=O)c2ccccc21`, the inhibition was 148% (active).
With `O=C1CN(C(=O)c2cc3ccccc3oc2=O)C(c2ccccc2)c2cc(F)ccc2N1` (centres undefined) the inhibition was 18.1% (inactive).
`Cc1c(Cl)cccc1Nc1nc(N)nc(CSc2nc3ccccc3s2)n1` was tested, and the inhibition was 25.1% (inactive).
With `CCOC(=O)N1CC=C2C(C#N)=C(N)C(C#N)(C#N)[C@H](c3ccccc3OCC)[C@H]2C1` the inhibition was 90.5% (active).
For `C=CCOc1ccc(/C=N/NC(=O)c2cc3c(OC)cc(OC)cc3[nH]2)cc1`, the inhibition was 24.4% (inactive).
`COc1ccc(OCCn2cc(/C=N/NC(=O)c3ccncc3)c3ccccc32)cc1` was tested, and the inhibition was -21.9% (inactive).
With `COc1cc(OC)cc(C(=O)Oc2ccc(/C=N/Nc3nc4ccccc4s3)cc2OC)c1` the inhibition was 24.3% (inactive).
`COc1ccc2oc(=O)c(-c3csc(Nc4cccc(O)c4)n3)cc2c1` was tested, and the inhibition was 9.36% (inactive).
With `COc1ccc2c(c1)cc(C(=O)N/N=C/c1c(O)c(C(=O)O)cc3ccccc13)n2C` the inhibition was 30% (active).
In the case of `Cn1nc(-c2ccc(Cl)cc2)nc2c(=O)n(C)c(=O)nc1-2`, the inhibition was 44.8% (active).
With `COC(=O)N1C(=O)[C@](c2ccccc2)(C2CCCCC2)N1C(=O)OC` the inhibition was 76.6% (active).
With `N#CC(C#N)=NNc1ccc(S(=O)(=O)N2CCCCC2)cc1` the inhibition was 14.8% (inactive).
`N#Cc1c(N)nc2c3c(sc(=N)c2c1N)NC(=O)CC3c1ccccc1` (centres undefined) was tested, and the inhibition was 29% (active).
In the case of `CCCCN(CCCC)CCNC(=O)c1cn(CC)c2ccc(S(=O)(=O)N3CCc4ccccc4C3)cc2c1=O`, the inhibition was 48.8% (active).
`CCOC(=O)Cc1csc(NC(=O)c2sc3nc4ccc(C)cc4cc3c2N)n1` was tested, and the inhibition was 21% (inactive).
For `N=C1CCC(=N)c2c1c(O)c1ccccc1c2O`, the inhibition was 21.1% (inactive).
`CCc1ccc2nc(SCC(=O)N3CC(=O)Nc4ccccc43)c(C#N)cc2c1` was tested, and the inhibition was 15.3% (inactive).
For `Cn1c(=O)c(NCCc2ccccc2)c2c3c(cccc31)C(=O)c1ccccc1-2`, the inhibition was 177% (active).
With `Cc1cc2c(N)cccc2nn1` the inhibition was 7.9% (inactive).
In the case of `CCOc1ccc(NC(=S)Nc2ccc3nsnc3c2)cc1`, the inhibition was 24.1% (inactive).
In the case of `C=CCn1c(O)c(N=Nc2ccccc2O)c2ccccc21`, the inhibition was 29.2% (active).
In the case of `Nc1c(Cl)cc(-c2[nH]c3cc(C(=O)NCCO)ccc3c(=O)c2O)cc1Cl`, the inhibition was -9.64% (inactive).
`COc1cc(N=Nc2cccc(S(N)(=O)=O)c2)c2ccccc2c1N` was tested, and the inhibition was 33.1% (active).
`Cc1ccc(S(=O)(=O)N2CCN(C(=O)Cn3cnc4c3c(=O)n(C)c(=O)n4C)CC2)cc1C` was tested, and the inhibition was 20.7% (inactive).
For `Cn1c2ccccc2c2cc(/C=N/NC(=O)c3ccc(N)cc3)ccc21`, the inhibition was 19.7% (inactive).
In the case of `O=S(=O)(Nc1nc2ccccc2nc1Nc1cccc(S(=O)(=O)N2CCCCC2)c1)c1ccccc1`, the inhibition was 34.9% (active).
With `C/C(=N\Nc1ccc(C(=O)O)cc1)c1ccc2c(c1)Nc1ccccc1S2` the inhibition was 30.5% (active).
